PubChem BioAssay (NCATS)
Several values for one entry are separate records, joined by “and”; a condition that tells them apart may be missing. Equal values may be shown once. Records with an inconclusive call do not appear. Activity calls are given as the source filed them. Unless noted, calls come from the whole dose curve; as a rule, active = well fitted curve in the direction sought with a large enough effect; inconclusive = small, poorly fitted or top-dose-only effect, or another doubt; inactive = no such curve, though single readings can be large; an effect the other way counts as inactive or inconclusive.

Columns and labels:
[1] = target: phosphoglycerate mutase (Leishmania major) (UniProt Q4Q090); assay: qHTS Validation Assay to Find Inhibitors of Phosphoglycerate Mutase (AID 504548); note: series mostly up to about 58 µM; % is set by controls: 0 for no effect and ±100 for the full control effect
Outline: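 Lm PGAM 1.25nM final; 100 mM TEA pH 7.6, 5 mM MgCl2, 0.01% Tween-20; 45 min RT; Kinase-GloPlus, 10 min; end-point luminescence. Enzyme-free wells as negative controls.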

[2] = target: Ubiquitin carboxyl-terminal hydrolase 1 (Homo sapiens) (UniProt O94782); assay: Inhibitors of USP1/UAF1: Pilot qHTS (AID 504865);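 note: rhodamine fluorescence freed from ubiquitin-rhodamine substrate followed over time; top concentration of the series differs between compounds; % is set by controls: 0 for no effect and ±100 for the full control effect; nearly all actives have a fitted effect of over 35% in size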
Outline: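 USP1/UAF1 complex at 1 nM preincubated 15 min at room temperature with compound, then Ub-Rho substrate added at 150 nM final. Fluorescence (480/540 nm) read kinetically in 50 mM HEPES pH 7.8, 0.5 mM EDTA, 1 mM TCEP, 0.1 mg/ml BSA, 0.01% Tween-20.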

[3] = qHTS for Inhibitors of ATXN expression: Validation of Cytotoxic Assay (AID 588349); note: % is set by controls: 0 for no effect and ±100 for the full control effect
Outline: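 Cytotoxicity counter-screen: ATP-based luminescent viability (CellTiter Glo) after 72 hr exposure of HEK293 cells to a compound titration at 37 degrees C.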

[4] = qHTS for Inhibitors of ATXN expression: Validation (AID 588378); note: nearly all actives have a fitted effect of over 75% in size; note: potency is the fitted concentration of half-maximal effect
Outline: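 HEK293 cells carrying ATXN2-firefly luciferase reporter, treated with compound 24 h at 37 °C. Viability read first by CellTiter-Fluor (405/525 nm), then reporter expression by Bright-Glo luminescence; controls were a known ATXN2 expression inhibitor and a luciferase inhibitor.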

[5] = target: DNA dC->dU-editing enzyme APOBEC-3G (Homo sapiens) (UniProt Q9HC16); assay: qHTS for inhibitors of Vif-A3G interactions: Validation (AID 588379); note: 0% is about no effect
Outline: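 Yellow fluorescence (Ex 488, Em 500-530) of Vif-coexpressing HeLa A3G-eYFP cells, scanned by Acumen cytometer, reports blocked A3G degradation. Cells plated at 700/well overnight at 37 deg C before compound addition, then a further overnight compound incubation at 37 deg C.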

[6] = target: Estrogen receptor (Homo sapiens) (UniProt P03372); assay: qHTS assay for small molecule agonists of estrogen receptor alpha signaling (AID 588514; calls by dose curve;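 note: 0% = vehicle only and 100% = reference agonist; nearly all actives have a fitted effect of over 70% in size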)
Outline: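 EC50 and efficacy came from Hill fits of beta-lactamase reporter signal (CCF4 dye, 2 h at room temperature) scaled between DMSO and 20 nM 17-beta-estradiol. Agonist mode: HEK293 ER-alpha-UAS-bla cells in charcoal/dextran-stripped serum medium, 18 h compound exposure at 37 C.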

[7] = qHTS assay for small molecule antagonists of peroxisome proliferator-activated receptor delta signaling (AID 588535; active = well fitted inhibition curve with a large enough effect in the signal ratio, with a control signal flat, not every such curve was filed as active; the % refers to the signal ratio;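 for max response: cells co-treated with a PPAR-delta agonist as stimulator during compound exposure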); conditions: HEK293T PPARd-UAS-bla, beta-lactamase FRET ratio, 18 h; 460 nm channel
Outline: (§1)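 Inhibition of PPAR-delta response element-driven beta-lactamase expression is measured in HEK293T cells exposed to a compound titration series for 18 hrs at 37 C. Half-maximal inhibition comes from Hill equation fitting.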

[8] = target: Peroxisome proliferator-activated receptor delta (Homo sapiens) (UniProt Q03181); assay: as above
Outline: as §1

[9] = target: Peroxisome proliferator-activated receptor gamma (Homo sapiens) (UniProt P37231); assay: qHTS assay for small molecule agonists of peroxisome proliferator-activated receptor gamma signaling (AID 588536; active = well fitted curve in the direction sought with a large enough effect in the signal ratio, with a control signal flat, not every such curve was filed as active; the % refers to the signal ratio;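 note: 0% = DMSO basal wells and 100% = rosiglitazone at 2 µM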)
Outline: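 Compound treatment: 16 h, 37 C, HEK293 GeneBLAzer cells. Detection: CCF4, 2 h RT. Values: Hill-fit EC50, efficacy as % of 2 uM rosiglitazone.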

[10] = target: Peroxisome proliferator-activated receptor gamma (Homo sapiens) (UniProt P37231); assay: qHTS assay for small molecule antagonists of peroxisome proliferator-activated receptor gamma signaling (AID 588537; active = well fitted inhibition curve with a large enough effect in the signal ratio, with a control signal flat, not every such curve was filed as active; the % refers to the signal ratio;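 note: reporter cells co-stimulated with 50 nM rosiglitazone agonist during compound treatment; % of control where 0% means no effect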)
Outline: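 Compounds are tested as concentration series for inhibition of rosiglitazone-driven (50 nM) reporter expression in GeneBLAzer PPAR-gamma-UAS-bla HEK293 cells. After 16 h at 37 C, CCF4 substrate is added for 2 h at room temperature and blue/green fluorescence is measured.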

[11] = qHTS assay for small molecule agonists of retinoid X receptor alpha signaling (AID 588544; calls by dose curve;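 for activation: 0% = DMSO basal wells and 100% = reference agonist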); conditions: HEK293T RXRa-UAS-bla, beta-lactamase reporter, 18 h; 530 nm emission
[12] = target: Retinoic acid receptor RXR-alpha (Homo sapiens) (UniProt P19793); assay: as above
[13] = target: Thyroid hormone receptor beta (Homo sapiens) (UniProt P10828); assay: qHTS assay for small molecule agonists of thyroid hormone receptor beta signaling (AID 588545; calls by dose curve;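 note: 0% = DMSO only and 100% = 10 nM T3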)
Outline: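 Stimulation of a TR-driven beta-lactamase reporter was quantified in GripTite HEK 293 cells. Compound series ran for 18 hrs; curves were normalized to T3 and DMSO controls and fitted to yield EC50.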

[14] = target: Glucocorticoid receptor (Homo sapiens) (UniProt P04150); assay: qHTS assay for small molecule agonists of glucocorticoid receptor signaling (AID 588532; active = well fitted curve in the direction sought with a large enough effect in the signal ratio, with a control signal flat; the % refers to the signal ratio;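 note: 100% = dexamethasone at 0.1 µM and 0% = DMSO only wells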); conditions: HeLa MMTV-bla, beta-lactamase ratio, agonist, 18 h; stronger effect = higher value; percent of dexamethasone control, DMSO zero
Outline: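 Titration series, up to 92 uM, applied to GRE-bla HeLa cells for 18 h at 37 C. Detection by CCF4 FRET substrate after 2 h at RT.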

[15] = target: Vitamin D3 receptor (Homo sapiens) (UniProt P11473); assay: qHTS assay for small molecule antagonists of vitamin D receptor signaling (AID 588541; calls by dose curve;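 note: receptor activated by calcitriol during compound treatment; series mostly up to about 77 µM; % is set by controls: 0 for no effect and ±100 for the full control effect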)
Outline: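 VDR-UAS-bla HEK293T cells (2000/well, 2% charcoal-stripped FBS) were treated with titrated compounds plus 1-alpha,25-dihydroxyvitamin D3 (50 nM or 3 nM final) for 16 h at 37 C. CCF4 beta-lactamase fluorescence was read; Hill fits gave IC50.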

[16] = target: Vitamin D3 receptor (Homo sapiens) (UniProt P11473); assay: qHTS assay for small molecule agonists of vitamin D receptor signaling (AID 588543; calls by dose curve;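 note: 0% = DMSO basal and 100% = reference agonist control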)
Outline: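 VDR-UAS-bla HEK293T cells, 2000/well, 2% charcoal-stripped FBS; compound titration 16 h at 37 C; CCF4 beta-lactamase ratio read. Normalized to 50 nM 1-alpha,25-dihydroxyvitamin D3 (100%) and DMSO; Hill fit gives EC50, efficacy.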

[17] = target: Glucocorticoid receptor (Homo sapiens) (UniProt P04150); assay: qHTS assay for small molecule antagonists of glucocorticoid receptor signaling (AID 588533; active = well fitted inhibition curve with a large enough effect in the signal ratio, with a control signal flat, not every such curve was filed as active; the % refers to the signal ratio;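 note: cells stimulated with 2 nM dexamethasone as agonist; % is set by controls: 0 for no effect and ±100 for the full control effect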)
Outline: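 Antagonist-mode qHTS: compound titrations added to GRE-bla HeLa cells, then dexamethasone 2 nM final; 18 h, 37 C. CCF4 FRET fluorescence normalized to dexamethasone and DMSO; IC50 from Hill fit.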

[18] = target: Bile acid receptor (Homo sapiens) (UniProt Q96RI1); assay: qHTS assay for small molecule antagonists of farnesoid X receptor signaling (AID 588526; calls by dose curve; note: % is set by controls: 0 for no effect and ±100 for the full control effect)
Outline: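 Concentration-response titrations were fitted to the Hill equation for half-maximal inhibition and maximal response, with data normalised to 50 uM chenodeoxycholic acid and DMSO control wells. Cells: FXR-UAS-bla HEK293T, dialyzed FBS.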

[19] = target: Androgen receptor (Homo sapiens) (UniProt P10275); assay: qHTS assay for small molecule agonists of androgen receptor signaling (AID 588515; active = well fitted curve in the direction sought with a large enough effect in the signal ratio, with a control signal flat; the % refers to the signal ratio; note: % is set by controls: 0 for no effect and ±100 for the full control effect); conditions: AR-UAS-bla HEK293, beta-lactamase ratio, agonist 16 h; stronger effect = higher value
Outline: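 Stimulation of an AR-responsive β-lactamase reporter in GripTite HEK293 cells was measured after 16 h compound exposure at 37 °C, via CCF4 fluorescence after 2 h RT. EC50 from Hill fits, normalized to R1881 at 30 nM.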

Sequence of Vitamin D3 receptor (Homo sapiens) (P11473 whole entry, looked up): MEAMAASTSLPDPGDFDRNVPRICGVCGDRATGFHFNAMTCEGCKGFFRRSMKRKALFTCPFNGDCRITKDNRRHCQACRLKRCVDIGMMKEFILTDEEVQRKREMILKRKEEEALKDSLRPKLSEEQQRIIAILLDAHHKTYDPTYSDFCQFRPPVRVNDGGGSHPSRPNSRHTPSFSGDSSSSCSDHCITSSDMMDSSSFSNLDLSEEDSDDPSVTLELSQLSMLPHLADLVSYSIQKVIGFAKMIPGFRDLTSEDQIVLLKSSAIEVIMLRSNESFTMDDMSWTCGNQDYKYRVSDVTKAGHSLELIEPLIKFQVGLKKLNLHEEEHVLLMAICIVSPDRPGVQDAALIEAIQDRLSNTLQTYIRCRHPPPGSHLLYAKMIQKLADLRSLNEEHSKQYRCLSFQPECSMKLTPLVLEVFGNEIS
Sequence of Retinoic acid receptor RXR-alpha (Homo sapiens) (P19793 whole entry, looked up): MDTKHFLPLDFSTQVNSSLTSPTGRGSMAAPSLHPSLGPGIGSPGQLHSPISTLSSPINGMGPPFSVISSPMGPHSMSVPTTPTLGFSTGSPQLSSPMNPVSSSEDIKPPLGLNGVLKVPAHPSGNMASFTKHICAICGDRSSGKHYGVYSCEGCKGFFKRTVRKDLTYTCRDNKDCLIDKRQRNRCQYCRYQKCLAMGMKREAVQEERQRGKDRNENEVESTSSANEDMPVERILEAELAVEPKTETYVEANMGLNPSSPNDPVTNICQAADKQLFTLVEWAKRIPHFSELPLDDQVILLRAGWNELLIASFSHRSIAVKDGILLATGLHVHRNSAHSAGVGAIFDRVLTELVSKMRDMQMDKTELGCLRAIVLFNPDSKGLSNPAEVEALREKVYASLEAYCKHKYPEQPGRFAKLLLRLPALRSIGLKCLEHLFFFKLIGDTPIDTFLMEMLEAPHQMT
Sequence of Ubiquitin carboxyl-terminal hydrolase 1 (Homo sapiens) (O94782 whole entry, looked up): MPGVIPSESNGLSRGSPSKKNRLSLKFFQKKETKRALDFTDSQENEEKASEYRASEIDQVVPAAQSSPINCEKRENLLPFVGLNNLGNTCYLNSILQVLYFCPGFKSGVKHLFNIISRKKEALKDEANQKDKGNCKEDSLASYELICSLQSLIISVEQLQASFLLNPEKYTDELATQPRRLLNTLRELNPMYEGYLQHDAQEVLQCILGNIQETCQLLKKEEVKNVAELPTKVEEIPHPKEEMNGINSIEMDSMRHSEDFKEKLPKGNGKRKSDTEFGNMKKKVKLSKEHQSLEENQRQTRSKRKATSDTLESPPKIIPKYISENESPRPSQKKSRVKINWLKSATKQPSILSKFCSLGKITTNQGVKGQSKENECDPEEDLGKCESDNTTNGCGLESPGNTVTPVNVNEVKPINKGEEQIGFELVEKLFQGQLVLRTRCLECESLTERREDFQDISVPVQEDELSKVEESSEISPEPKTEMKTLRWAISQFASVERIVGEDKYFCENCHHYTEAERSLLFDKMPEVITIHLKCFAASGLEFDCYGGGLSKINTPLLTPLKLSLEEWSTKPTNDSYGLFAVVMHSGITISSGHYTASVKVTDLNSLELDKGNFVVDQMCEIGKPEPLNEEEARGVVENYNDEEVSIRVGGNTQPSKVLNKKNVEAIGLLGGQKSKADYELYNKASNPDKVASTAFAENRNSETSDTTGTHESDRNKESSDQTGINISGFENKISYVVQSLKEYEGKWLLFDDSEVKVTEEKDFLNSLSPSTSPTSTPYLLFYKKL
Sequence of Thyroid hormone receptor beta (Homo sapiens) (P10828 whole entry, looked up): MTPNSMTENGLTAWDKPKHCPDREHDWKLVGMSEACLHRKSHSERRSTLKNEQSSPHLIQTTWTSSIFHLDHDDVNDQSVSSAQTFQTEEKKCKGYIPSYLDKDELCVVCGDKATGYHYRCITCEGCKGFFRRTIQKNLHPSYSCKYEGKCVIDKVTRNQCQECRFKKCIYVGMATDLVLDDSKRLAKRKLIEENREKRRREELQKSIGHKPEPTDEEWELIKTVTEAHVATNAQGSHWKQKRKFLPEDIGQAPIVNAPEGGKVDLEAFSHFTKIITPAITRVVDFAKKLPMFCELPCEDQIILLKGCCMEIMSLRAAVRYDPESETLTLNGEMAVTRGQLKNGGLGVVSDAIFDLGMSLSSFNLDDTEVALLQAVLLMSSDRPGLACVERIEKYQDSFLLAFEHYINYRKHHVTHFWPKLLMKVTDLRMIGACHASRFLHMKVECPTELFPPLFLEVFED
Sequence of Glucocorticoid receptor (Homo sapiens) (P04150 whole entry, looked up): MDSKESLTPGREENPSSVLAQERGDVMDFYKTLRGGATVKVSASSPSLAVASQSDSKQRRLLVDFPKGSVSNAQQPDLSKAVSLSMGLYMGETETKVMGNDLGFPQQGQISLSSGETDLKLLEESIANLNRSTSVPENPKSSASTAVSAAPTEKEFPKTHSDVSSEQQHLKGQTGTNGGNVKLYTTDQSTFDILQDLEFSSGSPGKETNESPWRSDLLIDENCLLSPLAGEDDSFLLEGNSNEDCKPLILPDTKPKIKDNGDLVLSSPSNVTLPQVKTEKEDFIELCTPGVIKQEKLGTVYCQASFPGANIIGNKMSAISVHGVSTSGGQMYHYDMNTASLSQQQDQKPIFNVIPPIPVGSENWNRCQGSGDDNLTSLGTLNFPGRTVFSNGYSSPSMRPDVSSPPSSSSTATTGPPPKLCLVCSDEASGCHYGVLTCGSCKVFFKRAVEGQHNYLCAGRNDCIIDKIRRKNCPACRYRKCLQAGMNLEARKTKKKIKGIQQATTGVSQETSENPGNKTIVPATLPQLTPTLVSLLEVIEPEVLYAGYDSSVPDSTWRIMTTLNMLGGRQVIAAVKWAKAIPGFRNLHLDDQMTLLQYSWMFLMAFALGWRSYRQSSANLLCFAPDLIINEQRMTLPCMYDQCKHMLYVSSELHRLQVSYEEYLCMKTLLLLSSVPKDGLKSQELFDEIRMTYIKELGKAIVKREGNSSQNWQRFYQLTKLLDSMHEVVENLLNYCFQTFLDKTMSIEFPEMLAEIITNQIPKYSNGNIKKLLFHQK
Sequence of Peroxisome proliferator-activated receptor gamma (Homo sapiens) (P37231 whole entry, looked up): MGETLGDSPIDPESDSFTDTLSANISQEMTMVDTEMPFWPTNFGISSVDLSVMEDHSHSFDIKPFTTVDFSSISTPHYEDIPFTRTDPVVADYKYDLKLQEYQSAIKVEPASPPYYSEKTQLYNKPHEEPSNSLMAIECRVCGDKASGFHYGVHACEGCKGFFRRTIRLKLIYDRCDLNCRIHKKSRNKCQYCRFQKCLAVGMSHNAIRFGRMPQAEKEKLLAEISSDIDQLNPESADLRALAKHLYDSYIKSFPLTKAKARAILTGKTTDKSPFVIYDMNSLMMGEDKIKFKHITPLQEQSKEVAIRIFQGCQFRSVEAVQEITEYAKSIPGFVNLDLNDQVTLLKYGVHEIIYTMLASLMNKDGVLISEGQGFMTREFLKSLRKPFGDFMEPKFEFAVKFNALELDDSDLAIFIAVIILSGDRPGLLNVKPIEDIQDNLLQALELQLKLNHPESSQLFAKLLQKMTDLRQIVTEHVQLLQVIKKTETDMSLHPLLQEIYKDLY
Sequence of DNA dC->dU-editing enzyme APOBEC-3G (Homo sapiens) (Q9HC16 whole entry, looked up): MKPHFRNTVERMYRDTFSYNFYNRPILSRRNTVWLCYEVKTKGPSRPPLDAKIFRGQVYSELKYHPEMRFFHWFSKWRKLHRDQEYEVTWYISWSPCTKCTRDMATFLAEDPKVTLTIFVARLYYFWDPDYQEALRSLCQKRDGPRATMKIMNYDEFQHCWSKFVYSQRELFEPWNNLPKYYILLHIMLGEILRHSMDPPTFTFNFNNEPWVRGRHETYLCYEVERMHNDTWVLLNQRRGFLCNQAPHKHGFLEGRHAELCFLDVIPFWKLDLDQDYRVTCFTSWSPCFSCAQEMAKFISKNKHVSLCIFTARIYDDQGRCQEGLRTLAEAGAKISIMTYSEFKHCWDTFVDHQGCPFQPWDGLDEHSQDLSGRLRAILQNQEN
Sequence of phosphoglycerate mutase (Leishmania major) (Q4Q090 1-553): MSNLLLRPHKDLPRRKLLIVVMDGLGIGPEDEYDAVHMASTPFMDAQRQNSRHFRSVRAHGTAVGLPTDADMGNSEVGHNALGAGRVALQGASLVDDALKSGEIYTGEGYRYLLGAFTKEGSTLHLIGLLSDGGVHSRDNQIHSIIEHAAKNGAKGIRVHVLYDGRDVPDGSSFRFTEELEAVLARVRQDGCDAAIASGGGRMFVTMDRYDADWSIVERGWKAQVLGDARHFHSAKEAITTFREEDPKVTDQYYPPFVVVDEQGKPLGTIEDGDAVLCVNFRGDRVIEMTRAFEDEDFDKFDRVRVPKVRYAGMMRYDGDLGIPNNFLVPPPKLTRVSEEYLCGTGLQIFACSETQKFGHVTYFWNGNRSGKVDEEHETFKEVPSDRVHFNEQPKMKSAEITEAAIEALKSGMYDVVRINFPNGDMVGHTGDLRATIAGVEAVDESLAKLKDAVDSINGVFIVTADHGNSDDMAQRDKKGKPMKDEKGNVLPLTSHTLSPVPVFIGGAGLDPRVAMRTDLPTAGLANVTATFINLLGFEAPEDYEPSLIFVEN
Sequence of Estrogen receptor (Homo sapiens) (P03372 whole entry, looked up): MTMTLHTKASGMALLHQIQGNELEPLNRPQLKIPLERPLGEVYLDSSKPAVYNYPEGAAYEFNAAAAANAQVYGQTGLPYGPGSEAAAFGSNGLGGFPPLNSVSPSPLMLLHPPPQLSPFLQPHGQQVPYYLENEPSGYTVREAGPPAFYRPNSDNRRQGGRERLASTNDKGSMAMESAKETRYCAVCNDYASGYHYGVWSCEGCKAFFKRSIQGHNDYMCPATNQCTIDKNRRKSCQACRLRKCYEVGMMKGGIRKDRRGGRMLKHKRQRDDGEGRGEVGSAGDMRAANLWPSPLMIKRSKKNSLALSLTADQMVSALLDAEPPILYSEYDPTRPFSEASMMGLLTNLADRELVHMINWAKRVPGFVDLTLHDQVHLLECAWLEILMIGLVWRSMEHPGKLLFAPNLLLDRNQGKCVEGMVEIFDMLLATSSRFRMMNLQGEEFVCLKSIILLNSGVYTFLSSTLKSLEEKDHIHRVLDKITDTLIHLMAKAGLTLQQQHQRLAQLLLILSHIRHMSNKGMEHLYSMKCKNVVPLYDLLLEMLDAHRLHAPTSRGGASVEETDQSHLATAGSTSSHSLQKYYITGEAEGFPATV

Nc1ccn([C@H]2CC[C@@H](CO)O2)c(=O)n1
inactive: outcome [1] | Potency [2] | outcome [3] | Potency [4] | outcome [5] | outcome [6] | outcome [8] | outcome [9] | Potency [10] | outcome [12] | outcome [13]
-7.85% and -11%: max response [11]
-2.4% and 34.8%: max response [7]

CCOC(=O)c1ncn2c1CN(C)C(=O)c1cc(F)ccc1-2
inactive: outcome [1] | Potency [2] | outcome [3] | Potency [4] | outcome [5]

CNCCCC12CCC(c3ccccc31)c1ccccc12
active: Potency [4] 15.8 µM
inactive: outcome [1] | Potency [2] | outcome [5]

N[C@@H](Cc1c[nH]c2ccc(O)cc12)C(=O)O
inactive: outcome [1] | Potency [2] | outcome [3] | Potency [4] | outcome [6] | activation [14] -7.97% | outcome [8] | outcome [9] | Potency [10] | outcome [15] | outcome [16] | outcome [12]
3.83%: max response [7]
-7.77%: max response [11]

O=c1[nH]cc(F)c(=O)[nH]1
-12.4%: max response [11]
inactive: outcome [1] | Potency [2] | outcome [3] | Potency [17] | outcome [15] | outcome [16] | outcome [12]

Nc1nnc(-c2cccc(Cl)c2Cl)c(N)n1
inactive: outcome [1] | Potency [2] | outcome [3] | Potency [4] | outcome [5]

O=C(CCCN1CCC(O)(c2ccc(Cl)cc2)CC1)c1ccc(F)cc1
inactive: outcome [1] | Potency [2] | outcome [3] | Potency [4] | outcome [5] | Potency [18] | activation [14] -2.91% | Potency [17] | outcome [9] | Potency [10] | outcome [12] | outcome [13]
-1.31%: max response [11]

Nc1c2c(nc3ccccc13)CCCC2
inactive: outcome [1] | Potency [2] | outcome [3] | outcome [5] | outcome [6] | outcome [9] | outcome [13]

CN1CCC(=C2c3ccccc3CC(=O)c3sccc32)CC1
inactive: outcome [1] | Potency [2] | outcome [3] | outcome [5]

CCC1(c2ccccc2)C(=O)NCNC1=O
inactive: outcome [1] | Potency [2] | outcome [3] | Potency [4] | outcome [5] | Potency [18] | activation [14] -1.52% and -4.43% | Potency [17] | outcome [9] | Potency [10] | outcome [15] | outcome [16] | outcome [12] | outcome [13]
-2.48% and -11.6%: max response [11]

COc1ccc2c(c1)c(CC(=O)O)c(C)n2C(=O)c1ccc(Cl)cc1
inactive: outcome [1] | Potency [2] | outcome [3] | Potency [4] | outcome [5] | activation [19] -9.17% | activation [14] -6.76% | Potency [17] | outcome [13]

Cc1cn([C@H]2C[C@H](N=[N+]=[N-])[C@@H](CO)O2)c(=O)[nH]c1=O
27.7% and 12.8%: max response [11]
16%: max response [7]
inactive: outcome [1] | Potency [2] | outcome [3] | Potency [4] | outcome [6] | Potency [18] | activation [14] -3.02% and 6.31% | Potency [17] | outcome [8] | outcome [9] | Potency [10] | outcome [15] | outcome [16] | outcome [12] | outcome [13]

O=C1N(c2ccccc2)c2ccccc2C1(Cc1ccncc1)Cc1ccncc1
inactive: outcome [1] | Potency [2] | outcome [3] | outcome [5]

Cc1cn([C@H]2C=C[C@@H](CO)O2)c(=O)[nH]c1=O
27.7% and 7.49%: max response [7]
inactive: outcome [1] | Potency [2] | outcome [3] | Potency [4] | Potency [18] | outcome [8] | outcome [9] | Potency [10] | outcome [15] | outcome [16] | outcome [12] | outcome [13]
-12.5% and -2.44% and -13%: max response [11]

CN1CCC(=C2c3ccccc3C=Cc3ccccc32)CC1
inactive: outcome [1] | Potency [2] | outcome [3] | outcome [5]
